PubChem BioAssay
Activity calls are given as the source filed them. No stated cut-off is given here; in the data, active means inhibition above about 30%; inactive means the rest.

tested on: transactivating tegument protein VP16 (Human herpesvirus 1), Gal4-VP16 luciferase reporter; experiment: VP16 transactivation inhibitors, counter-screen for SRC3 inhibitor project, cell-based, luminescence, high throughput (AID 588794); conditions: mammalian cells, VP16-driven luciferase reporter luminescence; at 3.6 µM; stronger effect = higher value

Compound	inhibition
CC(=O)c1c(C)[nH]c(C(=O)OCC(=O)Nc2ccc(C)cc2[N+](=O)[O-])c1C	52.8% (active)
COC(=O)COc1cccc(NC(=O)c2cccs2)c1	-12.7% (inactive)
COc1ccc(CCNC(=O)C(C)n2nc(C)c3c(C)n(-c4ccc(C)cc4)nc3c2=O)c(OC)c1 (configuration not stated)	30.4% (active)
O=c1[nH]oc2cc(Cl)ccc12	-1.43% (inactive)
O=C(Nc1cc(C(=O)N2CCCC2)ccc1N1CCCC1)c1ccccc1F	13.1% (inactive)
COc1cccc(/C=N/NC(=O)C(C)n2nc(C)c([N+](=O)[O-])c2C)c1O (configuration not stated)	27.4% (inactive)
Cc1ccc(N=Nc2ccc3ccccc3c2O)cc1	17.5% (inactive)
CC(=NNC(=O)c1ccncc1)c1ccc2ccccc2c1O	32.6% (active)
Cc1cccc(C2(c3cccc(C)c3)CC2C(=O)Nc2ccc([N+](=O)[O-])cc2O)c1 (configuration not stated)	8.99% (inactive)
CSCc1cc(N(C)c2ccccc2)nc(-c2ccccn2)n1	-1.49% (inactive)
COc1ccc(OC)c(NC(=O)c2cccc(N3C(=O)C4C5C=CC(C6CC56)C4C3=O)c2)c1 (configuration not stated)	7.26% (inactive)
CCCC(=O)NC(c1ccc(OC)cc1)c1ccc2cccnc2c1O (configuration not stated)	63.7% (active)
CCOC(=O)Cc1[nH]nc2c1C(c1cccc(OC)c1OC)C(C#N)=C(N)O2 (configuration not stated)	0.25% (inactive)
Cn1c(SCC(=O)Nc2ccc(Cl)cc2)nc(O)cc1=O	-9.43% (inactive)
O=C(N/N=C/c1cc(Br)ccc1O)c1cccc(N2CCCC2=O)c1	30.7% (active)
Cc1nc2cc(F)ccc2n1C1CCN(S(=O)(=O)c2ccccc2)CC1	15.3% (inactive)
O=C1C=CC(=O)N1CCNc1ncc(C(F)(F)F)cc1Cl	-14.1% (inactive)
O=c1[nH]c(=O)n([C@H]2C[C@H](O)[C@@H](CO)O2)cc1Br	16.2% (inactive)
CC(=O)Nc1ccc(S(=O)(=O)Oc2ccccc2N2CCCCC2)cc1	0.67% (inactive)
COc1ccc(S(=O)(=O)NCc2ccncc2)cc1NC(=O)c1ccc(Cl)cc1	4.55% (inactive)
Cc1ccc(/C=C/C(O)=C2/C(=O)N(C)C3(C)CC2c2ccccc2O3)cc1 (configuration not stated)	30.3% (active)
CCc1ccc(NC(=O)c2cnc(N3CCN(c4ccccn4)CC3)c3ccccc23)cc1	42% (active)
Cn1nnnc1Sc1ncnc2scc(-c3ccccc3)c12	2.99% (inactive)
CC(=O)c1ccc(N2CCN(C(=O)c3nn(Cc4ccccc4)c(=O)c4ccccc34)CC2)cc1	-1.19% (inactive)
O=C(NC(=S)NNC(=O)c1ccccc1O)c1ccc(F)cc1	9.84% (inactive)
O=C(Nc1nc2ccccc2s1)C1c2ccccc2Oc2ccccc21	21.4% (inactive)
COC(=O)c1ccc2c(c1)C(C)(C)C(/C=C/c1ccccc1O)=[N+]2C	43.5% (active)
